Source: publication PMC9174471

Target: Histone H4 (UniProt P62805)
Assay: cross-link between two proteins; cross-linking mass spectrometry

In the case of ADP/ATP translocase 3, P12236, the “listed as a hit” value was “yes”.
